LMP1 NFkB inh – inhibitors of Epstein-Barr LMP1-induced NF-kappaB reporter; LMP1-induced NF-kappaB luciferase reporter cells, luminescence; inhibition, % at 12.5 µM; actives 0.69% (n = 350,000); in the data active = inhibition above about 41%; inconclusive = no clear call, values can overlap the other calls;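 note: 0% = neutral control wells and 100% = reference inhibitor control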
TWEAK-Fn14 inh – inhibitors of TWEAK-Fn14 interaction signaling. TWEAK-stimulated Fn14 reporter cells, luciferase luminescence, 8 h. inhibition, % at 10 µM. actives 2% (n = 360,000). AID 1159606; in the data active = inhibition above about 50%
HSF1 activator – increases HSF-1 driven luciferase reporter signal; NIH3T3-HGL HSF-1 luciferase reporter, MG132, 8 h; 100% = twice DMSO control signal; activation, % at 9 µM; actives 1.7% (n = 300,000); AID 504408;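 active = mean replicate activation of at least 50% with a set share of replicates each reaching 50%; inconclusive = only one of those two conditions met; inactive = mean below 50% and too few replicates reaching it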;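 note: 0% = median of the neutral control wells and 100% = twice that signal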
HSF1 inhib – HSF1 inhibition | NIH3T3-HGL HSE-luciferase, MG132-induced, luminescence 8 h; stronger effect = lower value | activity change, negative = inhibition, % at 7.5 µM (by protocol) | actives 0.77% (n = 300,000);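 active = more than half of replicate wells show activity change below -50%, luminescence cut by over half; inconclusive = some wells, but at most half, below -50%; inactive = no replicate well below -50%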;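 note: luciferase reports HSF-1 transcriptional activity via heat shock element; 0% = median of DMSO wells and -100% = zero luminescence signal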
LGR2 inh – blocks bursicon-induced cAMP signaling via Drosophila LGR2. HEK293 LGR2, CRE-luciferase, bursicon-stimulated, 4 h. inhibition, % at 9.99 µM. AID 720647. actives 0.35% (n = 380,000);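 active = drop in luminescence signal, shown as inhibition above about 50% in the replicate tests, limit read from the data, passing the limit was not always enough; inconclusive = probably only some replicates passing the limit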;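 note: agonist challenge used bursicon conditioned medium at about half maximal strength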
TROY NFkB inh – TROY signaling inhibition. Q293 LMP1-TROYcd NF-kB luciferase reporter, 4 h. inhibition, % at 10 µM. actives 0.98% (n = 360,000). AID 1347056;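 active = compounds whose plate-normalised and pattern-corrected inhibition of the luciferase reporter signal at the single screening dose is 50% or more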
* hit, by the source's call; u = inconclusive; x = no result shown. Most compounds without a hit are left out; they make up all but 3.6% or so of the library.

SMILES | LMP1 NFkB inh | TWEAK-Fn14 inh | HSF1 activator | HSF1 inhib | LGR2 inh | TROY NFkB inh
COc1ccc(Cl)cc1C(=O)O/N=C(\N)c1ccccn1 | -56 | -12 | 42 | 15 | -58 | -29
O=C(C1CC1)N1[C@@H](CO)[C@@H](c2ccccc2)C12CN(Cc1cccc(Cl)c1)C2 | x | x | x | x | 2 | x
Cc1cccc(/C(N)=N/OC(=O)c2cccc3ccccc23)c1 | -27 | -33 | 35 | 23 | 14 | -22
CCCN(CC(=O)Nc1ccccc1C)C(=O)CCl | 72* | 49 | 1 | -4 | 1 | -3
C[C@@H]1CN([C@@H](C)CO)C(=O)c2cc(-c3ccc(F)cc3)cnc2O[C@@H]1CN(C)C(=O)CN(C)C | x | x | x | x | -3 | x
COc1ccc(S(=O)(=O)N(C)C[C@H]2Oc3ccc(NC(=O)NC(C)C)cc3CC(=O)N([C@H](C)CO)C[C@@H]2C)cc1 | x | x | x | x | 15 | x
COc1cc(-c2nc3ccccn3c2/N=C/c2cc(OC)c(OC)c(OC)c2)ccc1O | -7 | -15 | -5 | 1 | x | 3
O=C1CSC(=S)N1/N=C/c1ccc(O)c(O)c1O | -3 | 78* | -11 | -11 | x | -4
O=C(N/N=C/c1ccco1)C1(O)c2ccccc2-c2ccccc21 | x | -2 | 56* | 14 | -9 | -7
O=C(NCc1ccccc1)C1=C[C@H](c2csc3ccccc23)C[C@H](OCc2ccc(CO)cc2)O1 | 0 | 33 | -35 | -28 | 16 | 16
Cc1ccc(OCCn2c(=O)n(C)c3ccccc32)cc1 | -30 | -24 | 59* | 28 | -55 | -13
COc1cc(/C=C/C(=O)OCC(=O)NC(C)c2ccccc2)cc(OC)c1OC (stereo unspecified) | -2 | 57* | x | x | -17 | 1
O=C(CN1C(=O)c2ccccc2S1(=O)=O)c1ccc(F)c(F)c1 | 46* | 91* | -13 | -9 | 65* | 72*
CC1(C)CC(=O)C(C(C2=C(O)CC(C)(C)CC2=O)c2ccc(Br)s2)C(=O)C1 (stereo unspecified) | -4 | 30 | 124* | 102 | 26 | 10
Cc1ccc(NC(=O)Cc2ccc(-n3cccc3)cc2)c(C)c1 | -8 | -5 | -64 | -53* | -20 | -6
CCN(C(=O)CSc1nnc(Nc2cccc(C)c2C)s1)C1CCS(=O)(=O)C1 (stereo unspecified) | 47* | -18 | 18 | 0 | x | 4
O=C(CN1C(=O)CSc2ccc(S(=O)(=O)N3CCCCCC3)cc21)NCCc1ccccc1 | 5 | 6 | x | x | 1 | -5
Cc1ccc(NS(=O)(=O)c2ccc(NC(=O)CN(c3cc([N+](=O)[O-])ccc3C)S(C)(=O)=O)cc2)c(C)c1 | -71 | 62* | 26 | 20 | 17 | 39
COc1ccc(S(=O)(=O)Nc2ccc3c(c2)C(=O)N([C@@H](C)CO)C[C@@H](C)[C@H](CN(C)C(=O)Nc2ccc(C(F)(F)F)cc2)OCCCC[C@H](C)O3)cc1 | x | x | x | x | 18 | x
Cc1ccc(/C=N\NC(=O)/C(=C\Nc2nccc(C)n2)NC(=O)c2ccccc2)cc1 | 15 | -8 | -4 | -4 | 4 | 17
O=C(CSC1=N/C(=C/c2ccco2)C(=O)N1c1ccc(OC(F)F)cc1)NC1CCS(=O)(=O)C1 (stereo unspecified) | -1 | -9 | 64* | 26 | -16 | -15
C[C@H](CO)N1C[C@H](C)[C@H](CN(C)C(=O)c2ccncc2)Oc2cc(C3=CCCC3)ccc2S1(=O)=O | x | x | x | x | 8 | x
O=C(C#Cc1ccccc1)Nc1ccc(F)cc1 | -17 | 15 | 41 | 32 | -31 | -57
CNC(=O)N/N=C(\N)c1ccccn1 | -7 | 12 | x | x | -16 | 10
COc1cccc(C2=CC(=O)C[C@H](c3ccc4c(c3)OCO4)C2)c1 | 48* | -11 | x | x | x | -12
SMILES | LMP1 NFkB inh | TWEAK-Fn14 inh | HSF1 activator | HSF1 inhib | LGR2 inh | TROY NFkB inh
O=c1cc(-c2ccncc2)oc2c1ccc1ccccc12 | -22 | 22 | -2 | 2 | 5 | -20
CCC(=O)Nc1ccc(C(=O)Cn2ncc(Cl)c(Cl)c2=O)cc1 | -75 | 76* | 57* | 42 | 9 | 17
Cc1cccc(C)c1NC(=O)CNC(=O)c1cn(-c2ccccc2)nc1-c1ccccc1 | -5 | 7 | 17 | 5 | -8 | -26
Brc1ccc(-c2cn3c(n2)SCC3)cc1 | -24 | 10 | 63* | 26 | x | -40
Cc1ccc(S(=O)(=O)N(C)C[C@H]2Oc3c(cccc3N(C)C)C(=O)N([C@@H](C)CO)C[C@@H]2C)cc1 | x | x | x | x | 59* | x
O=C(COC(=O)COc1ccc(Br)cc1)NC1CCCCCC1 | -9 | 1 | x | x | 11 | 79*
O=C(Cc1ccccc1)N1C[C@H]2[C@@H](c3ccccc31)[C@@H](CO)N2C(=O)C1CCCC1 | x | x | x | x | -3 | x
Oc1ccc(C=Nc2cccc3ccccc23)c(O)c1 | -9 | 53* | 6 | 8 | 7 | 53*
C[C@H](CO)N1C[C@H](C)[C@@H](CN(C)C)Oc2ccc(NC(=O)CCCN(C)C)cc2C1=O | x | x | x | x | 2 | x
COc1ccc(N=Cc2sc3ccccc3c2Cl)cc1 | -22 | 71* | -45 | u | x | 67*
Cc1ccc2[nH]c(-c3ccccc3)cc(=O)c2c1 | 18 | -5 | -14 | -3 | x | -31
C/C=C/c1ccc([C@H]2[C@@H](CNC(=O)C3CC3)N(C(=O)NCCC)[C@H]2CO)cc1 | x | x | x | x | -12 | x
COc1ccc(-c2noc(CCCC(=O)O)n2)cc1 | -4 | 78* | -55 | -47 | x | 40
CN(CCC#N)C(=O)COC(=O)c1ccccc1C(=O)c1ccc(Cl)c([N+](=O)[O-])c1 | -8 | 30 | 16 | 14 | x | 55*
Nc1ncnc2c1C1(CCCCC1)Cc1ccccc1-2 | 8 | 59* | -4 | -6 | 11 | 59*
C[C@@H]1CCCCO[C@@H](CN(C)C(=O)C2CCCCC2)[C@@H](C)CN([C@H](C)CO)C(=O)c2cc(NC(=O)CCCN(C)C)ccc2O1 | x | x | x | x | -7 | x
COc1c(OC(C)=O)ccc(/C=C/c2ccc3cccc(OCc4ccccc4)c3n2)c1[N+](=O)[O-] | -38 | 31 | 61* | 45 | -85 | 12
O=c1nc(/C=C/c2cc([N+](=O)[O-])ccc2Cl)cc(C(F)(F)F)[nH]1 | -5 | -2 | 75* | 43 | x | 31
CCCNC(=O)Nc1ccc2c(c1)C(=O)N(C)[C@H]1CC[C@@H](CC(=O)OC)O[C@@H]1CO2 | x | x | x | x | -12 | x
c1ccc(-c2cnc(-c3ccccc3)nc2)cc1 | 5 | 67* | 35 | 2 | 56* | 1

Screens (PubChem BioAssay)
